Screens as filed in PubChem BioAssay.
Hits are enriched below; roughly 2.9% of the tested compounds scored in any of these assays.
MEKK3 PB1 HTS: modulators (inhibitors or enhancers) of MEK5 binding to human MEKK3 PB1 domain; binding response (% of control), % at 10 µM; actives 1.4% (n = 290,000); bead-based flow cytometry, Alexa488-MEK5 binding to MEKK3; actives lie on both sides; 0 = blocked by unlabeled MEK5, 100 = vehicle; AID 1529; Q99759;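 active = binding response more than 3 SD above or below the average of its plate-row segment, actives on both sides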;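 note: Alexa488 bead fluorescence after subtracting the streptavidin-only scavenger bead signal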
Target sequence (Q99759 whole entry, looked up, the tested form may be a part): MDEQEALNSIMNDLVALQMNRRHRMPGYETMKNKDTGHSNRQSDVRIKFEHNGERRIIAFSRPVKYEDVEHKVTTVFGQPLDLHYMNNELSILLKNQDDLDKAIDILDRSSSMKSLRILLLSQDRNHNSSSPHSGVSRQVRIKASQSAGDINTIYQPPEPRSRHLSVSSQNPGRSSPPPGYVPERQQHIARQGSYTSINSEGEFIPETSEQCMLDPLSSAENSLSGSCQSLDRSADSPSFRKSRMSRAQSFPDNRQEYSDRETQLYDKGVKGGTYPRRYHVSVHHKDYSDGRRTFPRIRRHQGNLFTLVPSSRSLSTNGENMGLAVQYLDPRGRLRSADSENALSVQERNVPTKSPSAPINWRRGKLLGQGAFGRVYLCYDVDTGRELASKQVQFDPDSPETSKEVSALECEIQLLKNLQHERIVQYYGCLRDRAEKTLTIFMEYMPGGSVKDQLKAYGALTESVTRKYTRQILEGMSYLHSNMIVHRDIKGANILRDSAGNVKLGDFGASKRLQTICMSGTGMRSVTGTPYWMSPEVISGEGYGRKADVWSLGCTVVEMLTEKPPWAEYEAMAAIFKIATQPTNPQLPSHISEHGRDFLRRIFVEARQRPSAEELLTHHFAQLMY
CRFR2-BP ag: agonists of human CRF-binding protein/CRF-R2 receptor complex. actives 0.46% (n = 350,000). activation, % at 13.2 µM. HEK293 CRF-R2/CRF-BP, calcium dye fluorescence (FLIPR); percent of saturating CRF peptide response. AID 588473;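 active = activation of at least 50%, plus an integration ratio under a set limit after plate pattern correction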
ABCB6 inh 2: inhibitors of human ABC transporter ABCB6. K562-ABCB6 porphyrin accumulation, flow cytometry, 1 h; hits give low values. Q9NP58. fluorescence ratio to DMSO, % at 10 µM. AID 602162. actives 0.19% (n = 360,000);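 active = fluorescence ratio to DMSO below 75%, the collection mean minus 3 SD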;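 note: signal is porphyrin accumulated inside mitochondria; lower ratio means ABCB6 inhibition with less porphyrin fluorescence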
MEKK2 mut-MEK5: signal of MEK5 binding to mutant human MEKK2 PB1 domain; bead flow cytometry, Alexa488-MEK5 binding to MEKK2 mutant; actives 0.35% (n = 290,000); percent response, % at 10 µM; in the data active = percent response above about 24%, passing the limit was not always enough
MEKK2 WT-MEK5: raises or lowers MEK5 binding to wildtype human MEKK2 PB1 domain; binding response (% of control), % at 10 µM; bead flow cytometry, Alexa488-MEK5 binding to MEKK2 WT; actives lie on both sides; actives 1.1% (n = 290,000); Q9Y2U5; AID 1531; in the data active = binding response below about 67% or above about 130%
CRFR2-BP antag: antagonists of CRF-binding protein/CRF-R2 receptor complex. HEK293 CRF-R2/CRF-BP, CRF-induced calcium fluorescence. inhibition, % at 11.8 µM. actives 0.59% (n = 350,000);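 active = inhibition of the ligand-induced calcium signal above about 50% at the single tested concentration, limit read from the data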
Hits are given with their value; [ ] = another dose, or the depositor's remark.

What do the screens show for `COc1cc(/C=N/NC(=O)C(=O)/C=C2\NC3(CCCC3)Cc3ccccc32)ccc1O`?
MEKK3 PB1 HTS: inactive; CRFR2-BP ag: inactive; ABCB6 inh 2: inactive; MEKK2 mut-MEK5: inactive; MEKK2 WT-MEK5: inactive; CRFR2-BP antag: inactive

What do the screens show for `COCCN(C(=O)COC(=O)C1CCC(C(C)(C)C)CC1)c1c(N)n(Cc2ccccc2)c(=O)[nH]c1=O` (stereo not drawn)?
CRFR2-BP ag: inactive; ABCB6 inh 2: inactive; CRFR2-BP antag: inactive

What do the screens show for `O=C(COc1cc(Cl)ccc1Cl)N1CCNC1=O`?
CRFR2-BP ag: inactive; ABCB6 inh 2: inactive; CRFR2-BP antag: 51

What do the screens show for `CCOc1ccccc1NC(=O)CNC(=O)Cc1ccccc1`?
MEKK3 PB1 HTS: inactive; CRFR2-BP ag: inactive; ABCB6 inh 2: inactive; MEKK2 mut-MEK5: inactive; MEKK2 WT-MEK5: inactive; CRFR2-BP antag: 52

Results for COc1cc(/C=C2/SC(=S)N(Cc3ccccc3)C2=O)cc(Cl)c1O ?
MEKK3 PB1 HTS: inactive; CRFR2-BP ag: 171; ABCB6 inh 2: inactive; MEKK2 mut-MEK5: inactive; MEKK2 WT-MEK5: inactive; CRFR2-BP antag: inactive

Results for CN(CC(=O)N(C)CC(=O)Nc1c(Cl)cccc1Cl)Cc1ccc(Br)s1 ?
CRFR2-BP ag: inactive; ABCB6 inh 2: inactive; CRFR2-BP antag: inactive

How did CCOc1ccc(CN2CCNC(=O)C2CC(=O)N(C)CC2CCOCC2)cc1 (stereo not drawn) do in these assays?
MEKK3 PB1 HTS: inactive; CRFR2-BP ag: inactive; ABCB6 inh 2: inactive; MEKK2 mut-MEK5: inactive; MEKK2 WT-MEK5: inactive; CRFR2-BP antag: inactive

How did O=C(O)c1ccccc1-c1ccc(/C=C/c2cc(C(F)(F)F)[nH]c(=O)n2)o1 do in these assays?
MEKK3 PB1 HTS: inactive; CRFR2-BP ag: 170; ABCB6 inh 2: inactive; MEKK2 mut-MEK5: inactive; MEKK2 WT-MEK5: inactive; CRFR2-BP antag: inactive

How did O=C(Nc1cccc(S(=O)(=O)N2CCCCC2)c1)C1COc2ccccc2O1 (stereo not drawn) do in these assays?
CRFR2-BP ag: inactive; ABCB6 inh 2: inactive; CRFR2-BP antag: inactive

What do the screens show for `CCCn1c(=O)c(C(=O)NNC(=O)c2ccc(Cl)cc2Cl)c(O)c2ccccc21`?
MEKK3 PB1 HTS: inactive; CRFR2-BP ag: 69.5; ABCB6 inh 2: inactive; MEKK2 mut-MEK5: inactive; MEKK2 WT-MEK5: inactive; CRFR2-BP antag: inactive

Results for COc1cccc(C2CC(c3cccs3)=NN2S(C)(=O)=O)c1 (stereo not drawn) ?
MEKK3 PB1 HTS: inactive; CRFR2-BP ag: inactive; ABCB6 inh 2: inactive; MEKK2 mut-MEK5: inactive; MEKK2 WT-MEK5: 3.0; CRFR2-BP antag: inactive

Results for CC(=O)N(C(C)=O)c1cccc(N(Cc2ccccc2)Cc2ccccc2)c1 ?
CRFR2-BP ag: inactive; ABCB6 inh 2: inactive; CRFR2-BP antag: 54

How did COc1ccc(CCNCC(O)COc2c(C)cccc2C)cc1OC (stereo not drawn) do in these assays?
MEKK3 PB1 HTS: inactive; CRFR2-BP ag: inactive; ABCB6 inh 2: inactive; MEKK2 mut-MEK5: inactive; MEKK2 WT-MEK5: inactive; CRFR2-BP antag: inactive

What do the screens show for `O=C(NCc1ccccc1)C1Cc2ccccc2CN1C(=O)c1ccco1` (stereo not drawn)?
MEKK3 PB1 HTS: inactive; CRFR2-BP ag: inactive; ABCB6 inh 2: inactive; MEKK2 mut-MEK5: inactive; MEKK2 WT-MEK5: inactive; CRFR2-BP antag: inactive

How did c1ccc2c3c([nH]c2c1)C1(CCCCC1)NCC3 do in these assays?
MEKK3 PB1 HTS: inactive; CRFR2-BP ag: inactive; ABCB6 inh 2: inactive; MEKK2 mut-MEK5: inactive; MEKK2 WT-MEK5: inactive; CRFR2-BP antag: inactive

Results for O=C1/C(=C\c2cc(Br)cc(Br)c2O)SC(=S)N1Cc1ccccc1 ?
MEKK3 PB1 HTS: inactive; CRFR2-BP ag: inactive; ABCB6 inh 2: inactive; MEKK2 mut-MEK5: inactive; MEKK2 WT-MEK5: inactive; CRFR2-BP antag: 64

What do the screens show for `Cc1cc(C)c2c(NC(=S)Nc3ccccc3)n[nH]c2n1`?
MEKK3 PB1 HTS: inactive; CRFR2-BP ag: inactive; ABCB6 inh 2: inactive; MEKK2 mut-MEK5: inactive; MEKK2 WT-MEK5: inactive; CRFR2-BP antag: inactive

What do the screens show for `CCOC(=O)c1c(C)[nH]c(C(=O)OCC(=O)Nc2sc(C(=O)N(C)C)c(C)c2C(=O)OCC)c1C`?
CRFR2-BP ag: inactive; ABCB6 inh 2: inactive; CRFR2-BP antag: 87.0

What do the screens show for `OCCN1CCN(C(c2cccs2)c2ccc3cccnc3c2O)CC1` (stereo not drawn)?
MEKK3 PB1 HTS: inactive; MEKK2 mut-MEK5: inactive; MEKK2 WT-MEK5: 68[inhibitor]

Results for O=C(C1CCC(CNS(=O)(=O)c2cccs2)CC1)N1CCN(c2ccc(F)cc2)CC1 (stereo not drawn) ?
MEKK3 PB1 HTS: 77[inhibitor]; CRFR2-BP ag: inactive; ABCB6 inh 2: inactive; MEKK2 mut-MEK5: inactive; MEKK2 WT-MEK5: inactive; CRFR2-BP antag: inactive

How did CCN(CC)c1ccc2c(-c3ccc(S(=O)(=O)O)cc3S(=O)(=O)[O-])c3ccc(=[N+](CC)CC)cc-3oc2c1 do in these assays?
MEKK3 PB1 HTS: inactive; CRFR2-BP ag: 55; ABCB6 inh 2: inactive; MEKK2 mut-MEK5: inactive; MEKK2 WT-MEK5: inactive; CRFR2-BP antag: inactive

What do the screens show for `CCOC(=O)c1cnc2cc(-c3ccc(C)cc3)nn2c1C`?
CRFR2-BP ag: inactive; ABCB6 inh 2: inactive; CRFR2-BP antag: inactive

How did CCOc1ccc(N2C(=O)CC(NCC#N)C2=O)cc1 (stereo not drawn) do in these assays?
MEKK3 PB1 HTS: inactive; CRFR2-BP ag: inactive; ABCB6 inh 2: inactive; MEKK2 mut-MEK5: inactive; MEKK2 WT-MEK5: inactive; CRFR2-BP antag: inactive

What do the screens show for `CN(C)CCN(C(=O)c1ccc2ccccc2c1)c1nc2ccc(Br)cc2s1`?
MEKK3 PB1 HTS: inactive; CRFR2-BP ag: inactive; ABCB6 inh 2: inactive; MEKK2 mut-MEK5: inactive; MEKK2 WT-MEK5: 144.0; CRFR2-BP antag: inactive

Results for CN(Cc1ccccc1Cl)C(=O)CCNC(=O)c1ccco1 ?
CRFR2-BP ag: inactive; ABCB6 inh 2: inactive; CRFR2-BP antag: inactive

What do the screens show for `CCOC(=O)/C(=C/C=C1\Sc2cc(OCC)c(OCC)cc2N1CC)C(C)=O`?
MEKK3 PB1 HTS: inactive; CRFR2-BP ag: 279; ABCB6 inh 2: inactive; MEKK2 mut-MEK5: inactive; MEKK2 WT-MEK5: inactive; CRFR2-BP antag: inactive

How did O=C(C1CCN(S(=O)(=O)c2ccc(Cl)cc2)CC1)N1CCN(c2ccccn2)CC1 do in these assays?
CRFR2-BP ag: inactive; ABCB6 inh 2: inactive; CRFR2-BP antag: inactive

How did O=C(CSc1nc(C2CCCCC2)n(-c2ccccc2)n1)NCC(F)(F)F do in these assays?
MEKK3 PB1 HTS: 145; CRFR2-BP ag: inactive; ABCB6 inh 2: inactive; MEKK2 mut-MEK5: inactive; MEKK2 WT-MEK5: inactive; CRFR2-BP antag: inactive
